NPC1 promoter act: qHTS Assay for NPC1 Promoter Activators; actives 2.4% (n = 320,000); Potency, µM (series often up to 9.22 µM), hits mostly activators; AID 485313, 2010; Huh7 NPC1 promoter luciferase reporter, 24 h; also: nearly all actives have a fitted effect of over 60% in size
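Luminescence read-out of NPC1 promoter-driven luciferase in stably transfected Huh7 cells; compounds delivered in DMSO and left 24 h at 37C, 5% CO2, qHTS titration format.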
FLuc modulator: qHTS profiling assay for firefly luciferase inhibitor/activator using purifed enzyme and Km concentrations of substrates (counterscreen for miR-21 project). Luciferin 4-monooxygenase (Photinus pyralis), P08659. purified FLuc, Km substrates, luminescence inhibition. Potency, µM (highest dose often 57.5 µM), most hits filed as inhibitors. actives 6.9% (n = 360,000); also: nearly all actives have a fitted effect of over 55% in size
Target sequence (P08659 whole entry, looked up): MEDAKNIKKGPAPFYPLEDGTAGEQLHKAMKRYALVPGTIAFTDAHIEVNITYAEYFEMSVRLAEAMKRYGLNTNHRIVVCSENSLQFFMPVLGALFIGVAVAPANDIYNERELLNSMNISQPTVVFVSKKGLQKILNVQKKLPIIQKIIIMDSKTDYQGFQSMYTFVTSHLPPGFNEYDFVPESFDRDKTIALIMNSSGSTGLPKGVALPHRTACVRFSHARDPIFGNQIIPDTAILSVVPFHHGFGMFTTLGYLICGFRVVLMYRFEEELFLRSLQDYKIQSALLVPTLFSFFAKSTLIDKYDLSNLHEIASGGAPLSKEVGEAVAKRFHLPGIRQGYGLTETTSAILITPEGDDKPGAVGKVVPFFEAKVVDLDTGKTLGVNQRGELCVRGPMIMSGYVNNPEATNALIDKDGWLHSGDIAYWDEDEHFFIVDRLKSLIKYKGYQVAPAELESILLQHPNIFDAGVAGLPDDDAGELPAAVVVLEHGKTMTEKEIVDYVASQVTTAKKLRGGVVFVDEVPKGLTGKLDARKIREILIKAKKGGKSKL
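Purified P. pyralis luciferase (10nM final) with 10uM D-luciferin and 10uM ATP (Km levels) in 50mM Tris acetate pH 7.5, 10mM Mg acetate, 0.01% Tween-20, 0.05% BSA; qHTS 6-point titration, ~60 µM downward; luminescence read.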
ELG1 genotoxic: qHTS screen for small molecules that induce genotoxicity in human embryonic kidney (HEK293T) cells expressing luciferase-tagged ELG1; Potency, µM (doses to about 46 µM), most hits filed as activators; HEK293T ELG1-luciferase reporter, luminescence, 16 h; actives 1.3% (n = 330,000); also: nearly all actives have a fitted effect of over 60% in size
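Reporter readout depends on ELG1 protein level, which increases with genetic stress. After 16 hr compound exposure at 37 °C, luciferase activity was quantified using ONE-Glo.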
Rab9 prom act: qHTS Assay for Rab9 Promoter Activators; Huh7 Rab9 promoter-luciferase reporter, luminescence, 24 h; Potency, µM (series often up to 9.22 µM), hits mostly activators; actives 2.8% (n = 320,000); AID 485297, 2010; also: nearly all actives have a fitted effect of over 60% in size
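Luminescence read-out: Huh7 cells stably expressing Rab9-luciferase, treated 24 h with compound at 37 °C, then lysed with luciferase reagent for 10 min at ambient before reading.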
ELG1 repair inh: qHTS screen for small molecules that inhibit ELG1-dependent DNA repair in human embryonic kidney (HEK293T) cells expressing luciferase-tagged ELG1 | HEK293T ELG1-luciferase reporter, luminescence, 16 h; DNA damage induced by 5-fluorouridine | Potency, µM (top dose mostly 46.1 µM), hits mostly inhibitors | actives 2.3% (n = 330,000) | AID 504467, 2011; also: nearly all actives have a fitted effect of over 55% in size
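Quantitative HTS, concentration-response format. 2,000 cells/well co-treated with 5-fluorouridine and compound, 16 hr in 5% CO2 at 37 °C; ONE-Glo luminescence read after 30 min.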
SMN2 splice up: qHTS Assay for Enhancers of SMN2 Splice Variant Expression; HEK293 SMN2-luciferase splicing reporter, luminescence, 30-36 h; Potency, µM (titrated, usually from 46.1 µM), actives largely listed as activators; actives 2.8% (n = 210,000); AID 1458, 2008; also: nearly all actives have a fitted effect of over 55% in size
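HEK293 cells carry an SMN2 […]–luciferase reporter in which exon 7 inclusion puts luciferase in frame. Cells were plated 10-12 h before compound addition, then incubated 30-36 h at 37C. ONE-Glo luminescence was read; sodium butyrate at 4.5 mM final served as control.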
A number is an active result; – = inactive; ? = inconclusive; · = not tested or not shown. Hits are enriched below; roughly 9.3% of the tested compounds scored in any of these assays. Calls follow the shape of the dose curve; as a rule, active = well fitted curve in the direction sought with a large enough effect; inconclusive = small, poorly fitted or top-dose-only effect, or another doubt; inactive = no such curve, though single readings can be large; an effect the other way counts as inactive or inconclusive.

SMILES	NPC1 promoter act	FLuc modulator	ELG1 genotoxic	Rab9 prom act	ELG1 repair inh	SMN2 splice up
O=C(OCc1c(-c2ccccc2)ncc2ccccc12)c1ccc(Cl)cc1Cl	–	–	–	–	–	·
Cc1cc(C2=NNC(=NC3CC3)SC2)c(C)n1-c1c(C)n(C)n(-c2ccccc2)c1=O	–	–	–	–	–	–
c1ccc(COn2nnc3ccccc32)c(COn2nnc3ccccc32)c1	–	–	–	–	?	–
Cc1cc2oc(=O)cc(CN3CCC(C)CC3)c2cc1Cl	–	?	?	–	?	–
NNC(=O)c1ccc(CSc2nc3ccccc3s2)cc1	–	17µM	–	–	–	–
Cc1ccc(C(=O)c2c[nH]c(C(=O)NCc3cccnc3)c2)cc1	–	–	–	–	–	–
N#C/C(C(=O)Nc1ccc(Cl)cc1)=C(/S)Nc1ccccc1	–	15µM	–	–	–	·
CN1C(=O)/C(=C\c2cc(N=Nc3ccccc3)ccc2O)SC1=S	–	?	–	–	–	–
O=c1c2ccccc2nc2ccc(NCc3cccs3)nn12	3.5µM	8.5µM	–	1.6µM	?	16µM
N#Cc1ccc(NC(=O)CN2C(=O)NC3(CCCC3)C2=O)cc1	–	–	–	–	–	·
COC(=O)C(=Nc1ccccc1)/C(C(=O)C(=O)N(C)c1ccccc1)=C(\O)c1ccccc1	–	–	–	–	?	·
COC1=C/C(=C/c2c(O)c(C#N)c3ccccn23)C=CC1=O	–	15.1µM	–	–	?	·
O=C(Nc1ccccc1)N1CCc2ccccc21	1.58µM	21.3µM	9.2µM	1µM	?	14.1µM
COc1ccc(/C=C/C(=O)c2ccc(OC)cc2OC)cc1	–	12µM	–	–	–	·
Cc1ccc(NC(=O)c2cccc(NC(=O)CC3SC(N4CCCCC4)=NC3=O)c2)nc1 (stereo unspecified)	–	10.7µM	–	–	–	·
Cc1cc(C(=O)Nc2cccc(-c3ccc(N4CCOCC4)nn3)c2)ccc1[N+](=O)[O-]	?	2.7µM	–	?	?	·
CC(C)c1nnc(NC(=O)c2cc3ccccc3o2)s1	?	6.7µM	?	2µM	?	·
COc1ccc(C2c3[nH]c4ccccc4c3CCN2Cc2ccoc2)c(F)c1 (stereo unspecified)	–	–	–	–	–	·
O=C(Nc1ccc(N2CCOCC2)c(Cl)c1)C1CCCCC1	–	?	?	–	21µM	–
Cc1cc(C)c2oc(-c3ccc(C)c(NC(=S)NC(=O)/C=C/c4ccco4)c3)nc2c1	–	?	–	–	–	–
Cn1cnnc1SCc1ccc(C(=O)N/N=C/c2cccs2)cc1	–	16.9µM	–	–	?	?
Cc1ccn2c(CN3CCOCC3)c(-c3ccccc3)nc2c1	–	?	–	?	?	20µM
COc1ccccc1N=NC1C(=O)N(C(N)=S)N=C1C (stereo unspecified)	–	?	–	–	–	·
Cc1nc2ccccc2cc1C(=O)NCc1ccc(F)cc1	–	–	–	–	?	–
COc1cccc(NC(=O)C(C)C)c1	–	–	–	–	–	·
SMILES	NPC1 promoter act	FLuc modulator	ELG1 genotoxic	Rab9 prom act	ELG1 repair inh	SMN2 splice up
O=C(Nc1sc2c(c1C(=O)O)CCC2)c1ccccc1	–	15µM	–	?	?	10µM
COc1ccccc1Oc1nc(-c2ccccc2)cc(C)c1S(C)(=O)=O	–	–	–	–	–	–
COc1ccc(CCNC(=O)c2cc(-c3ccc(C)c(C)c3O)n[nH]2)cc1OC	–	?	–	–	?	–
COc1ccc(C(=O)/C=C/c2cn(CC(O)CN3CCOCC3)c3ccccc23)cc1 (stereo unspecified)	–	15.1µM	–	–	?	–
O=C(CNC(=O)c1ccco1)OCC(=O)c1ccc(Cl)cc1	–	–	–	–	–	–
COc1cc2c(cc1OC)CN(c1nc(CN3CCCC3)nc3sc(C)c(C)c13)CC2	–	–	–	–	?	–
O=C(Nc1nccs1)c1ccc(S(=O)(=O)c2ccccc2)cc1	–	–	–	–	–	–
Cn1c(N)c(C(=O)COC(=O)c2ccc(-c3ccccc3)cc2)c(=O)n(C)c1=O	·	·	–	·	23µM	·
